Screen size: about 2,200 compounds; about 45 (2%) were called active. A selection follows. Measured potencies and affinities stand elsewhere. Values without a mark were called inactive. How the calls were made is not given here.
The compounds below were run against Runt-related transcription factor 1 (Homo sapiens) + Core-binding factor subunit beta (Homo sapiens) (UniProt Q01196+Q13951) (assay: inhibitors of RUNX1 Runt–CBFb-SMMHC binding, biochemical, TR-FRET (AID 1438)). Conditions: TR-FRET Runt domain–CBFb-SMMHC binding, at 20 µM, active compounds read high.
Runt-related transcription factor 1 (Homo sapiens) + Core-binding factor subunit beta (Homo sapiens), sequence (Q01196 whole entry, looked up, the tested form may be a part): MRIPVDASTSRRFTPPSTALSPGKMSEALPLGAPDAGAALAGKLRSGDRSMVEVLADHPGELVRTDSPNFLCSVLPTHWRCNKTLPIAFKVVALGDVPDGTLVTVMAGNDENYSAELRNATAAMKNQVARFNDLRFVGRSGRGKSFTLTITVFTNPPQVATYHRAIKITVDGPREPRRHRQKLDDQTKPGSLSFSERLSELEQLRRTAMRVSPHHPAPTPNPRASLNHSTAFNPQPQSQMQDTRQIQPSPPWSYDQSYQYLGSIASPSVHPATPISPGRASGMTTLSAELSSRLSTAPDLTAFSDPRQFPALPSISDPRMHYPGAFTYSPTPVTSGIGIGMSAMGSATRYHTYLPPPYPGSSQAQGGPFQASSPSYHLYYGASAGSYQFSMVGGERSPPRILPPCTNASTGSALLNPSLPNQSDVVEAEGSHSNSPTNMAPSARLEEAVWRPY
Runt-related transcription factor 1 (Homo sapiens) + Core-binding factor subunit beta (Homo sapiens), sequence (Q13951 whole entry, looked up, the tested form may be a part): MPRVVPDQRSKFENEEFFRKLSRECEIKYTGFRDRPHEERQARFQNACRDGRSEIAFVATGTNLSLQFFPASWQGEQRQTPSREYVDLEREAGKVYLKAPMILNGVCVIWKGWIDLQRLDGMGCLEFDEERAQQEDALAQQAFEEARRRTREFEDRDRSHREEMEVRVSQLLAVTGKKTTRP
`N#C/C(=C(/O)CCCl)c1ccccn1` gave an inhibition of -8%.
With `CCN(CC)c1ccc2cc(C(=O)Nc3cccnc3N3CCOCC3)c(=O)oc2c1` the inhibition was -26.6%.
Work on `CC(C)Cn1c(N)c(C(=O)NCCN2CCOCC2)c2nc3ccccc3nc21` yielded an inhibition of 46.7%.
`O=C(COC(=O)COc1ccccc1[N+](=O)[O-])NC1CCCC1` was tested, and the inhibition was -6%.
`CCOCCCn1c(=N)c(C(=O)NCc2ccc3c(c2)OCO3)cc2c(=O)n3cccc(C)c3nc21` gave an inhibition of 1.9%.
In the case of `O=C(c1cc2ccccc2oc1=O)N1CCN(CCc2ccccc2)CC1`, the inhibition is reported as 55.2% (active).
Work on `COc1cccc(C(=O)Nc2nc3c(s2)CN(C)CC3)c1` yielded an inhibition of -21%.
With `O=c1c2ccccc2sn1-c1nccs1` the inhibition was -7%.
Work on `Cc1cccn2c(=O)c3cc(C(=O)NCc4ccco4)c(=N)n(CCc4ccccc4)c3nc12` yielded an inhibition of -9.3%.
`CC(C)Cn1c(N)c(C(=O)NCc2cccs2)c2nc3ccccc3nc21` showed an inhibition of 17%.
With `Cc1c(O)ccc2c3c(c(=O)oc12)CCC(C)C3` (stereo unspecified) the inhibition was 19.7%.
For `CCCOc1c(Br)cc(C2C3=C(CCCC3=O)N(C)C3=C2C(=O)CCC3)cc1OC`, the inhibition was 41.4%.
With `N=c1c(C(=O)NCc2ccco2)cc2c(=O)n3ccccc3nc2n1Cc1ccccc1` the inhibition was 65% (active).
In the case of `COc1ccc(C2c3ccc(O)cc3Oc3ncn(CC(C)C)c(=N)c32)cc1` (stereo unspecified), the inhibition is reported as -6.8%.
With `CCCN1CCc2c(sc(NC(=S)NC(=O)c3ccccc3)c2C#N)C1` the inhibition was -14.1%.
In the case of `COC(=O)Cc1cc(=O)oc2cc(O)ccc12`, the inhibition is reported as 32.6%.
For `O=C1C=CC(=O)N1c1cccc(-c2ccccc2)c1`, the inhibition was -6.3%.
Work on `C=CCOc1ccc(C2C(C#N)=C(N)N(Nc3ccccc3)C3=C2C(=O)CCC3)cc1OC` (stereo unspecified) yielded an inhibition of 32.3%.
With `CCc1ccc(S(=O)(=O)Nc2ccc(-c3nc4cccnc4s3)cc2)s1` the inhibition was 44%.
In the case of `CCCCn1c2nc3ccccc3nc2c2c(=N)oc(C)nc21`, the inhibition is reported as 36.7%.
`C=CCNc1sc(C(=O)c2cccs2)c(N)c1C#N` gave an inhibition of -0.1%.
Compound `COc1nc(N)c(S(=O)(=O)c2ccccc2)cc1C#N` has an inhibition of 8.9%.
`CC(=O)N=c1c(C#N)cc2c(=O)n3ccccc3nc2n1CCCOC(C)C` was tested, and the inhibition was 7.1%.
Compound `Cc1cc(-c2nc3cccnc3s2)ccc1NS(=O)(=O)c1cccs1` has an inhibition of -9.2%.
`CCC(C)n1c(=N)c(C#N)cc2c(=O)n3cccc(C)c3nc21` (stereo unspecified) gave an inhibition of -18.9%.
Compound `CCOC(=O)c1cc2c(=O)n3ccccc3nc2n(Cc2ccccc2)c1=N` has an inhibition of 41.8%.
Compound `Cc1ccc(-n2c(=O)c(C#N)cc3c(=O)n4cccc(C)c4nc32)cc1` has an inhibition of 48.6%.
`Cc1cc(O)ccc1N/C=C(\C#N)c1nc2ccccc2o1` showed an inhibition of 8%.
`Clc1ccc(C2=NN(c3ccccc3)C(c3ccco3)C2)cc1` (stereo unspecified) was tested, and the inhibition was 37.8%.
With `COCCN1C=C(C(=O)OC)C(c2cc(Br)c(OC)c(OC)c2)C(C(=O)OC)=C1` the inhibition was 47.6%.
`COc1ccc(CCn2c(N)c(C(=O)NCc3ccco3)c3nc4ccccc4nc32)cc1` showed an inhibition of 46.3%.
Work on `Cc1ccccc1OCCn1cc(/C=C(\C#N)C(=O)NCc2ccco2)c2ccccc21` yielded an inhibition of 20.8%.
For `COc1cc(/C=C/C(=O)OCC(=O)Nc2ccccc2Sc2ccc(Cl)cc2)ccc1O`, the inhibition was 1.1%.
With `C=CCNC(=O)/C(C#N)=C/c1c(N(Cc2ccccc2)Cc2ccccc2)nc2ccccn2c1=O` the inhibition was 19.2%.
`COc1ccc(-c2cc(C(F)(F)F)n3nc(N)nc3n2)cc1` was tested, and the inhibition was 25.3%.
`CCCNC(=O)Cn1sc2nc(C)cc(C)c2c1=O` was tested, and the inhibition was -3.9%.
For `Cc1ccc(/C=C/C(=O)Nc2cccc3ncccc23)o1`, the inhibition was 19.8%.
`Cn1c(=O)nc2n(Cc3ccccc3)c3ccccc3cc-2c1=O` showed an inhibition of 36.1%.
`Cc1nc2c(c(=O)n1Cc1ccco1)c1nc3ccccc3nc1n2Cc1ccccc1` was tested, and the inhibition was 80.9% (active).
Compound `c1ccn2c(c1)nc1c2nc2ccccn21` has an inhibition of 8.5%.
`Cc1ccc(S(=O)(=O)c2cc3c(=O)n4cccc(C)c4nc3n(Cc3ccco3)c2=N)cc1C` gave an inhibition of 47.5%.
Work on `COCCOC(=O)C1=C(C)NC2=C(C(=O)CC(C)(C)C2)C1c1cccnc1` (stereo unspecified) yielded an inhibition of 35.5%.
`Cc1nc2[nH]c(=O)c3c(n2n1)NC1=C(C(=O)CC(C)(C)C1)C3c1ccc(F)cc1` (stereo unspecified) gave an inhibition of 46.7%.
`CCOC(=O)C1=C(CSc2nc3c(cc2C#N)CN(C)CC3)OC(N)=C(C#N)C1c1ccncc1` (stereo unspecified) showed an inhibition of 35.4%.
Compound `O=C(Cn1c2ccccc2c(=O)c2ccccc21)Nc1cccc(F)c1` has an inhibition of 39%.
`Cc1cccn2c(=O)c3cc(C(=O)NCC4CCCO4)c(=N)n(CCN4CCOCC4)c3nc12` (stereo unspecified) was tested, and the inhibition was 11.3%.
For `O=c1oc2ccc3ccccc3c2cc1-c1nnc(-c2cccs2)o1`, the inhibition was 29.8%.
Compound `Cc1cccn2c(=O)c3cc(C#N)c(=NC(=O)c4ccco4)n(Cc4ccco4)c3nc12` has an inhibition of -9.7%.
Work on `CCCn1c(=NC(=O)c2c(-c3c(F)cccc3Cl)noc2C)c(C(=O)OCC)cc2c(=O)n3ccccc3nc21` yielded an inhibition of -16.8%.
For `Cn1c(=N)c(S(=O)(=O)c2ccc(F)cc2)cc2c(=O)n3ccccc3nc21`, the inhibition was 47.6%.
`COCCCn1c(=NC(=O)c2ccncc2)c(C#N)cc2c(=O)n3cccc(C)c3nc21` was tested, and the inhibition was 14%.
Work on `COCCCNC(=O)c1cc2c(=O)n3cccc(C)c3nc2n(C(C)C)c1=N` yielded an inhibition of 1.4%.
`N=c1c(C(=O)NCc2ccc3c(c2)OCO3)cc2c(=O)n3ccccc3nc2n1Cc1cccnc1` showed an inhibition of 48.7%.
`COc1ccc(Br)cc1C1NC(=O)c2c(sc3c2CCN(C)C3)N1` (stereo unspecified) was tested, and the inhibition was 15%.
In the case of `N#Cc1c(N)n(CCc2ccc(F)cc2)c2nc3ccccc3nc12`, the inhibition is reported as 32%.
For `O=C(Nc1nccs1)c1ccccc1N=Cc1ccccc1`, the inhibition was 49.3%.

Reference: PubChem BioAssay AID1438 (Sanford-Burnham Center for Chemical Genomics, 2008)
